About 50,000 (12%) of roughly 420,000 compounds were called active. Entries that show only a call come without a potency. Not shown: some 26% with an inconclusive outcome. The call rests on the fitted dose curve; in most records, active means well fitted inhibition curve with a large enough effect; inconclusive means small, poorly fitted or top-dose-only effect; inactive means flat fitted curve, though single readings scatter. Only a selection was taken, and actives are over-represented in it overall.
Potency means the concentration at half of the fitted maximal effect.

This test is described as follows: qHTS for Inhibitors of human tyrosyl-DNA phosphodiesterase 1 (TDP1): qHTS in cells in presence of CPT. Further: nearly all actives have a fitted effect of over 55% in size. Particulars: chicken DT40 Tdp1-/-;hTDP1 cells + 20 nM CPT, ATP luminescence, 48 h; series mostly up to 46.2 µM. The gist of the method:
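Chicken DT40 Tdp1-/- cells stably complemented with human TDP1 were seeded at 400 cells/well in medium containing 20 nM camptothecin, exposed to pin-transferred compounds, and grown at 37 °C for at least 48 hr. Viability was read as ATP luminescence.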
For orientation: qHTS replaces the single test concentration by a dilution series.
Regarding `CCOc1ccccc1C1CC(c2cccc(NS(C)(=O)=O)c2)=NN1C(=O)c1ccccc1` (configuration not stated), the Potency result is “inactive”. With `COc1cc(S(=O)(=O)N2CCN(C(=O)C3CC3)CC2)ccc1NC(C)=O` the entry was “inactive”; with `Cc1ccc(/C=N/NC(=O)c2sccc2OCc2ccc(F)cc2)cc1`, 16.4 µM (active). As for `Cc1cc(Cl)ccc1NC(=S)N1CCC(C(N)=O)(N2CCCCC2)CC1`, the entry is “inactive”; as for `O=C(NN1C(=O)C2C3C=CC(C4CC34)C2C1=O)c1ccc(Cl)cc1` (configuration not stated), “inactive”. With `CN(Cc1ccccc1)c1ncnc2onc(-c3ccc(F)cc3)c12`, the Potency is 23.1 µM (active).

Take `Cc1cc(OCC(=O)N2CCN(c3ncccn3)CC2)ccc1Cl`: the Potency result was “inactive”. Consider `CCOC(=O)N1CCN(CCC(=O)Nc2ccccc2)CC1`, for which the Potency entry is “inactive”. With `COc1ccc(-c2cc(C(=O)N(C)Cc3ccc(OC)c(OC)c3OC)c3ccccc3n2)cc1OC`, the Potency is 16.4 µM (active).

For `CCCOC(=O)c1[nH]c2c(c1C)C(=O)CC(c1cc(OC)c(OC)c(OC)c1)C2` (configuration not stated), the Potency is 9.2 µM (active). As for `CC(C=Cc1ccccc1)=NNS(=O)(=O)c1ccc([N+](=O)[O-])cc1`, the entry is “inactive”; as for `Cc1cc(=O)n2nc(N3CCCC(C(=O)NCc4cccc(Cl)c4)C3)sc2n1` (configuration not stated), “inactive”; as for `COc1cc(/C=C/C(=O)OCC(=O)c2ccccc2)cc(OC)c1OC`, “inactive”. `CCCC[C@@H]1CN=C(N)N1CCc1cc(C(F)(F)F)cc(C(F)(F)F)c1`: the Potency is 3.66 µM (active). As for `Cc1ccc(NC(=O)N2CCC(C(=O)NCc3ccc(F)cc3)CC2)cc1`, the entry is “inactive”; as for `COc1ccc(C2(C)NC(=O)N(CC(=O)c3ccc4c(c3)OCO4)C2=O)cc1` (configuration not stated), “inactive”; as for `COc1ccc(/C(O)=C2\C(=O)C(=O)N(Cc3ccco3)C2c2ccc(OC)cc2OC)cc1` (configuration not stated), 29.1 µM (active). With `COc1ccc2oc(=O)c(C(=O)NCc3ccccn3)cc2c1` the entry was “inactive”.

`CC(C)C1Cc2[nH][nH]c(=O)c2C(c2ccc(Cl)cc2)O1` (configuration not stated): the Potency result is “inactive”. With `COc1ccc(CN2CCN(Cc3ccc(OC)c(OC)c3OC)CC2)cc1` the entry was “inactive”; with `Cc1ccc2nc(SCC(=O)N3CC(C)OC(C)C3)nc(=O)n2c1` (configuration not stated), “inactive”.

On to `N#CCSc1nc2c(c(=O)n1Cc1ccccc1)C1(CCCC1)Cc1ccccc1-2`, for which the Potency is 16.4 µM (active). For `CC(C)C(NS(=O)(=O)c1cccs1)C(=O)Nc1nc(C(C)(C)C)cs1` (configuration not stated), the Potency was 16.4 µM (active).

Regarding `CCc1nnc(SCc2nc(-c3cccc(C)c3)oc2C)c2cc3sc(C)cc3n12`, the Potency entry was “inactive”. As for `COC(=O)C(C)NC(=O)COc1ccc2ccccc2c1` (configuration not stated), the entry is “inactive”; as for `O=C(COC(=O)c1ccc(Br)o1)NC12CC3CC(CC(C3)C1)C2`, “inactive”. With `Cc1sc2nc(-c3ccccc3F)oc(=O)c2c1C` the entry was “inactive”. For `CC(C)Oc1ccc(Oc2ccc(C(F)(F)F)cn2)cc1`, the Potency result is “inactive”.

`COc1cccc(NC(=S)NCc2ccco2)c1`: the Potency entry is “inactive”. As for `O=C(NCCS(=O)(=O)NCc1ccc(Cl)cc1)c1ccccc1`, the entry is “inactive”; as for `Cn1ncc(Br)c1C(=O)NC1CCCC1`, “inactive”; as for `C=CCn1c(CSc2nc3ccccc3s2)nnc1SCC(=O)NCc1ccco1`, “inactive”. With `COc1cc(C(=O)Nc2ncccc2C)ccc1OCC(=O)N1CCOCC1` the entry was “inactive”; with `COc1ccnc(Oc2ccccc2)c1-c1ncn[nH]1`, “inactive”. As for `O=C(Nc1ccccc1)O/N=C1\CCCCC1c1ccc([N+](=O)[O-])cc1[N+](=O)[O-]` (configuration not stated), the entry is “inactive”. In the case of `C[C@@H]1CC2=C(C(=O)OC(C)(C)O2)[C@@H](C2CC2)O1`, the Potency entry is “inactive”. As for `CCCCN(C(=O)CSCC(=O)Nc1ccc(OC)cc1)c1c(N)n(CCC)c(=O)[nH]c1=O`, the entry is “inactive”; as for `CC1=CC(C)(C)Nc2ccc(OC(=O)CN3C(=O)C4CCCCC4C3=O)cc21` (configuration not stated), 1.64 µM (active). With `COc1ccc(S(=O)(=O)N2CCN(CC(=O)N3CCOCC3)CC2)cc1OC` the entry was “inactive”. With `O=C(Nc1cccc(Cl)c1)c1cncn1-c1ccc(F)cc1` the entry was “inactive”; with `CCCc1[nH]nc2c1C(c1ccc(OC(=O)c3ccco3)cc1)C(C#N)=C(N)O2` (configuration not stated), “inactive”; with `C=CCn1c(CNC(=O)c2ccco2)nnc1SCC(=O)c1ccc(OC)cc1`, “inactive”. For the compound `COc1ccccc1N(C)S(=O)(=O)c1ccc(C(=O)NC2CCCCCC2)cc1`, the Potency is 23.1 µM (active). With `CC(=O)Nc1ccccc1OC(C)C(=O)N1CCC(C)CC1` (configuration not stated) the entry was “inactive”. With `OC[C@@H]1CN(C2CCCC2)C[C@H](n2cnc3c(NC4CCC4)ncnc32)O1` the entry was “inactive”; with `Cc1ccc(OCCOc2cccc(/C=N/NC(N)=O)c2)cc1`, “inactive”. With `COc1ccc(C(=O)NC2=NCCS2)c(OC)c1` the entry was “inactive”; with `CCOC(=O)c1cc2n(c1N)-c1ccccc1C2=O`, “inactive”. With `CC(Oc1cccc(Cl)c1)C(=O)NC1CC(C)(C)NC(C)(C)C1` (configuration not stated), the Potency result was “inactive”. For the compound `C#Cc1ccc([C@@H]2C=C(C(=O)O)O[C@H](OCCCCO)C2)cc1`, the Potency result is “inactive”. With `COc1ccc(F)cc1C(=O)C1CCCN(C(=O)CCc2ccccn2)C1` (configuration not stated) the figure was 16.4 µM (active). For `COc1ccc(CCNC(=O)Nc2ccc3c(c2)c(=O)n(C)n3C)cc1OC`, the Potency entry was “inactive”.

As for `OCC[C@H]1C[C@H](O)[C@@H](O)[C@]2(CCc3ccccc3O2)O1`, the Potency entry was “inactive”.

Regarding `NNC(=O)c1nnn(-c2nonc2N)c1CN1CCCC1`, the Potency entry is “inactive”.

In the case of `COc1ccc(N2CCN(C(=O)c3ccc(N4CCCCS4(=O)=O)cc3)CC2)cc1`, the Potency result is “inactive”. Regarding `Brc1ccc(/C=N/N2CCN(C3c4ccccc4-c4ccccc43)CC2)s1`, the Potency entry is “inactive”. As for `COc1ccc(CCNC(=O)COC(=O)C2CC2C)cc1` (configuration not stated), the entry is “inactive”; as for `O=C(Nc1c2c(nn1-c1cccc(Cl)c1)CS(=O)(=O)C2)c1cccs1`, “inactive”. With `O=S(=O)([N-]c1nc2ccccc2nc1-[n+]1ccc(Cc2ccccc2)cc1)c1ccc(Br)s1` the figure was 14.6 µM (active); with `O=C(O)/C=C/C(=O)Nc1ccc(F)cc1F`, “inactive”; with `Cc1ccc(-c2ccc(=O)n(CC(=O)NCCCN3CCCCC3)n2)cc1`, “inactive”. In the case of `COc1ccccc1NC(=O)CSc1nnc(Cn2nnc(-c3ccccc3)n2)n1-c1ccccc1`, the Potency is 18.4 µM (active).

In the case of `CCN(CC)S(=O)(=O)c1ccc(-c2cn3ccc(C)cc3n2)cc1`, the Potency entry is “inactive”. With `COc1ccccc1C1CCN(c2ccc([N+](=O)[O-])cn2)CC1` the entry was “inactive”; with `CN1CCC(=O)N([C@H](CO)Cc2ccccc2)CC1`, “inactive”; with `Cn1cc(CNC(=O)c2ccc(OC3CCN(Cc4ccccn4)CC3)cc2)cn1`, “inactive”. As for `COc1ccc(-c2csc(C(O)c3cccc(Cl)c3)n2)cn1` (configuration not stated), the figure is 16.4 µM (active).

For the origin of these results see PubChem BioAssay AID686979 (National Center for Advancing Translational Sciences (NCATS), 2013).
